The results in this text go back to PubChem BioAssay (NCI).

The panel holds about 83,000 compounds, 20% with a hit somewhere; the sample as a whole holds those more often.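 Compound tested at a single concentration for 48 hours in 96-well plates; a percent growth value below 10 was scored as active.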 Values without a mark were called inactive. The source made the active and inactive calls.

The experiment relates to EKVX NSCLC. The experiment is described as follows: NCI-60 one-dose screen, 48 h (100 = growth as untreated, 0 = no growth, -100 = all killed). The conditions noted are these: 10 µM unless noted.
In the case of `C=CCn1c(SCC(=O)Nc2ccc(C(=O)/C=C/c3ccc(Cl)cc3)cc2)nnc1-c1c[nH]c2ccccc12`, the growth is 56.1%. Then `O=C(NNc1nc2cc(F)c(F)cc2n2c(CN3CC4CNCC4C3)ccc12)c1cnccn1` (stereo not drawn), with 19.5%. `COc1ccc2c(c1)c(CC(=O)[Se]CC#N)c(C)n2C(=O)c1ccc(Cl)cc1`: the growth is -2.11% (active). Then `O=C(NNc1nc2cc(F)ccc2n2c(CN3CCC(O)C3)ccc12)c1cnccn1` (stereo not drawn), with 10.1%; and `COc1ccc(COc2ccc(/C=C3\C(=O)Nc4ccccc43)cc2OC)cc1`, with 99.8%; and `O=C(NNc1nc2cc(F)ccc2n2c(CO)ccc12)c1cnccn1`, with 4.53% (active).

Turning to `N#Cc1cn(Cc2ccc(Cl)cc2Cl)c(C(=O)c2ccc(Br)cc2)c1N`, the growth is 93.8%. Turning to `O=C(CN1CCN(c2cc(=O)n(-c3ccccc3)c3ccccc23)CC1)Nc1nc(-c2ccccc2)cs1`, the growth was 45.5%. Take `COc1ccc(CCOc2cc3c(cc2OC)CCN(C(=O)NCc2cocn2)C3c2ccc(C)cc2C)cc1` (stereo not drawn): the growth was 39.7%. For the compound `COc1ccc(Oc2ccc(/C=N/NC(=O)CSc3nc4ccccc4c(=O)n3-c3ccc(Cl)cc3)cc2)cc1`, the growth is 69.4%.

Turning to `N#Cc1cccc(CN2CCC3=C(C2)C(=O)N(Cc2ccc(Cl)cc2)C2=NCCCN23)c1`, the growth was 29%. Under `O=C(NNc1nc2cc(F)ccc2n2c(CN3CC4CNCC4C3)ccc12)c1cnccn1` (stereo not drawn) stands 25.9%; under `CCOc1ccccc1NC1=C(Cl)C(=O)c2nc(C)ccc2C1=O`, -2.24% (active).
